Measured values from PubChem BioAssay (NCATS).
Results filed as inconclusive are left out. Calls of active or inactive are those of the source. Unless noted, how the calls were made is not given here.

What was measured:
[1] = qHTS profiling of the MIPE4 collection as inhibitors of Plasmodium falciparum (3D7) proliferation (AID 743344);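 further: scaled between DMSO vehicle wells and 0.29 µM artemisinin as full inhibition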; settings: P. falciparum 3D7 in erythrocytes, SYBR Green DNA fluorescence, 72 h; at 28.5 µM unless noted
Method in brief: (§1)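 Erythrocytes infected with P. falciparum (0.3% parasitemia, 2.5% hematocrit) incubated with compounds 72 h at 37 C, 5% CO2. Lysis with saponin/Triton buffer containing SYBR Green I, overnight at room temperature in the dark; DNA fluorescence (485/535 nm) normalised to 0.29 uM artemisinin and DMSO.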

[2] = qHTS profiling of the MIPE4 collection as inhibitors of Plasmodium falciparum (DD2) proliferation (AID 743345); settings: P. falciparum Dd2 in erythrocytes, SYBR Green DNA, 72 h
Method in brief: as §1

[3] = qHTS profiling of the MIPE4 collection as inhibitors of Plasmodium falciparum (DD2) proliferation (Rep 2) (AID 743346); settings: P. falciparum Dd2 in erythrocytes, SYBR Green DNA, 72 h
Method in brief: as §1

[4] = qHTS profiling of the MIPE4 collection as inhibitors of Plasmodium falciparum (HB3) proliferation (AID 743347);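 further: plate controls were DMSO vehicle wells for no effect and artemisinin wells for full effect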; settings: P. falciparum HB3 in erythrocytes, SYBR Green DNA, 72 h; at 28.5 µM unless noted
Method in brief: as §1

[5] = High-throughput drug toxicity screening in the BPDCN cell line Gen2.2 (AID 1224824); settings: Gen2.2 BPDCN cells; at 45.8 µM (top of the series) unless noted
Method in brief: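 Gen2.2 cells, 500 per well in phenol red-free RPMI with 10% FBS, exposed to compounds 48 h at 37 C, 5% CO2; viability by CellTiter-Glo luminescence. Percent activity scaled to DMSO (100%) and 9.2 uM bortezomib final (0%).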

[6] = High-throughput drug toxicity screening in the BPDCN cell line Cal-1 (AID 1224825); settings: Cal-1 BPDCN cell viability, qHTS; at 45.8 µM (top of the series) unless noted
Method in brief: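 Cal-1 cells, 500 per well in phenol-red-free RPMI with 10% FBS, exposed to compounds for 48 hours at 37C, 5% CO2. Viability read by CellTiter-Glo luminescence; percent activity normalized to DMSO (100%) and 9.2 uM bortezomib final (0%).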

[7] = qHTS assay for measurement of the activity of small molecule inhibitors on Zika virus induced Caspase-3 activity in human iPSC derived neural progenitor cells (hNPCs) (AID 1224857; active means well fitted curve in the direction sought with a large enough effect; an effect the other way counts as inactive or inconclusive; further: % of control where 0% means no effect; nearly all actives have a fitted effect of over 65% in size)
Method in brief: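 hNPCs seeded 350 cells/well, cultured 16–20 h; compounds added 1 h before ZIKV (2 FFU/cell), 37 C 6 h. Caspase-Glo 3/7 luminescence after 30 min RT; % inhibition from induction scaled to uninfected (0%) and infected (100%) wells.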

[8] = qHTS assay for measurement of the activity of small molecule inhibitors on Zika virus induced Caspase-3 activity in human astrocytoma cells (AID 1224859; active means well fitted curve in the direction sought with a large enough effect; an effect the other way counts as inactive or inconclusive;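 further: plate controls were ZIKV-infected untreated cells for no effect and uninfected cells for full effect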)
Method in brief: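 Luminescence read-out (Caspase-Glo 3/7, 30 min RT) of caspase activity in SNB-19 cells infected 6 h with ZIKV, 2 FFU/cell, after 1 h compound pretreatment; % inhibition from induction normalised to uninfected (0%) and infected (100%) wells.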

[9] = qHTS Screen of the MIPE 4.0 Collection Against Ewings Sarcoma (RDES) (AID 1259252; active means well fitted curve in the direction sought with a large enough effect; an effect the other way counts as inactive or inconclusive; further: nearly all actives have a fitted effect of over 35% in size; further: potency means the concentration at half of the fitted maximal effect)
Method in brief: (§2)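 Viability screen: 48 h incubation at 37C, 95% humidity, 5% CO2 with serially titrated compound, followed by CellTiter-Glo readout.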

[10] = qHTS Screen of the MIPE 4.0 Collection Against Ewings Sarcoma (EW8) (AID 1259255; active means well fitted curve in the direction sought with a large enough effect; an effect the other way counts as inactive or inconclusive; further: nearly all actives have a fitted effect of over 35% in size; further: potency means the concentration at half of the fitted maximal effect;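 on viability: 100% = DMSO-treated cells and 0% = medium-only wells without cells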)
Method in brief: as §2

[11] = qHTS Screen of the MIPE 4.0 Collection Against Ewings Sarcoma (TC32) (AID 1259256; active means well fitted curve in the direction sought with a large enough effect; an effect the other way counts as inactive or inconclusive; further: nearly all actives have a fitted effect of over 45% in size; further: potency means the concentration at half of the fitted maximal effect)
Method in brief: as §2

[12] = qHTS profiling for inhibitors of Plasmodium falciparum (HB3) proliferation (AID 743324; active means well fitted curve in the direction sought with a large enough effect; an effect the other way counts as inactive or inconclusive;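 further: 100% = DMSO vehicle wells and 0% = artemisinin-treated control wells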); settings: Plasmodium falciparum HB3 blood-stage proliferation; at 28.7 µM (top of the series) unless noted
Method in brief: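 P. falciparum HB3 grown in erythrocytes (0.3% parasitemia, 2.5% hematocrit final) with compound for 72 h at 37 C, 5% CO2. Parasite DNA detected by SYBR Green after saponin/triton lysis overnight; normalized to 0.29 uM artemisinin and DMSO.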

[13] = qHTS assay to identify small molecule inhibitors of chordoma cells - UCH-2 (AID 1259356; active means well fitted curve in the direction sought with a large enough effect; an effect the other way counts as inactive or inconclusive; further: on the % scale 0 is the no-effect control and ±100 the full control effect)
[14] = Identifying Small Molecule Inhibitors of Pancreatic Cancer Stem Cells (A2780, Spheroid) (AID 1259357; active means well fitted curve in the direction sought with a large enough effect; an effect the other way counts as inactive or inconclusive;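 further: compound exposure lasted 48 h before the ATP luminescence read; 100% = DMSO treated cells and 0% = wells without cells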); settings: Potency: A2780 spheroid viability
Method in brief: (§3)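 Pre-formed 14-day tumor spheroids or adherent cells dosed and incubated 48 h, 37C, 5% CO2. Viability assessed by CellTiter-Glo.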

[15] = Identifying Small Molecule Inhibitors of Pancreatic Cancer Stem Cells (SN12C, Spheroid) (AID 1259360; active means well fitted curve in the direction sought with a large enough effect; an effect the other way counts as inactive or inconclusive;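 further: 100% = DMSO-treated cells and 0% = wells without cells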); settings: Potency: SN12C spheroid viability
Method in brief: as §3

[16] = Identifying Small Molecule Inhibitors of Pancreatic Cancer Stem Cells (A278, Adherent) (AID 1259361; active means well fitted curve in the direction sought with a large enough effect; an effect the other way counts as inactive or inconclusive;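 further: viability read after 48 h compound exposure; 100% = DMSO-treated cells and 0% = cell-free media-only wells; nearly all actives have a fitted effect of over 35% in size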)
Method in brief: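 Monolayer and spheroid cultures are compared. Spheroids form over 14 days in stem cell medium on hydrogel-coated low-attachment plates, then are exposed to compound for 48 h before CellTiter-Glo luminescence.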

[17] = at 28.5 µM unless noted

CCC(=O)NCC[C@@H]1CCc2ccc3c(c21)CCO3
parasite growth, % of DMSO control [1]: 98.2%
parasite growth remaining, % of DMSO control (lower = more inhibition) [2, 17]: 89.9%
parasite growth, % of control (lower = inhibition) [3, 17]: 71.2%
growth, % of control [4]: 107%
cell viability, % of control (lower = more cytotoxic) [5]: 184%
viability (% of control) [6]: 117%
Potency [7]: inactive
Potency [8]: inactive
Potency [9]: inactive
Potency [10]: inactive
Potency [11]: inactive

Clc1ccc(COC(Cn2ccnc2)c2ccc(Cl)cc2Cl)c(Cl)c1 (centres undefined)
remaining proliferation (% of control), lower = more inhibition [12]: -0.548%
parasite growth remaining, % of DMSO control (lower = more inhibition) ([2]; at 9.64 µM (top of the series)): 11.2%
parasite growth remaining, % of DMSO control (lower = more inhibition) ([2]; at 28.5 µM): 6.56%
parasite growth, % of control (lower = inhibition) ([3]; at 9.64 µM (top of the series)): 19.2%
parasite growth, % of control (lower = inhibition) ([3]; at 28.5 µM): 12.3%
cell viability, % of control (lower = more cytotoxic) [5]: 90.5%
viability (% of control) [6]: 72.7%
Potency [7]: inactive
Potency [8]: inactive
Potency [9]: 26.4 µM (active)
Potency [11]: 18.7 µM (active)
outcome [13]: inactive

CCCCC[C@H](O)C=C[C@H]1[C@H](O)CC(=O)[C@H]1CCCCCCC(=O)O
parasite growth, % of DMSO control [1]: 71.4%
parasite growth remaining, % of DMSO control (lower = more inhibition) [2, 17]: 133%
parasite growth, % of control (lower = inhibition) [3, 17]: 71.7%
growth, % of control [4]: 103%
cell viability, % of control (lower = more cytotoxic) [5]: 64.6%
viability (% of control) [6]: 93.2%
Potency [7]: inactive
Potency [8]: inactive
Potency [9]: inactive
Potency [10]: inactive

CN1C(=O)C(Cc2c[nH]c3ccccc23)NC1=S (centres undefined)
remaining proliferation (% of control), lower = more inhibition [12]: 73.5%
parasite growth, % of DMSO control [1]: 338%
parasite growth remaining, % of DMSO control (lower = more inhibition) [2, 17]: 99%
parasite growth, % of control (lower = inhibition) [3, 17]: 123%
growth, % of control [4]: 245%
cell viability, % of control (lower = more cytotoxic) [5]: 70.1%
viability (% of control) [6]: 106%
Potency [7]: inactive
Potency [8]: inactive
Potency [9]: inactive
Potency [11]: inactive
Potency [14]: inactive
Potency [15]: inactive
IC50 (viability decrease) [16]: inactive

C=CC[N+]1([C@H]2C[C@H]3[C@@H]4CC[C@H]5C[C@H](O)[C@@H](N6CCOCC6)C[C@]5(C)[C@@H]4CC[C@]3(C)[C@H]2OC(C)=O)CCCC1
parasite growth, % of DMSO control [1]: 31.1%
parasite growth remaining, % of DMSO control (lower = more inhibition) [2, 17]: 41%
parasite growth, % of control (lower = inhibition) [3, 17]: 21.1%
growth, % of control [4]: 40.8%
cell viability, % of control (lower = more cytotoxic) [5]: 168%
viability (% of control) [6]: 116%
Potency [7]: inactive
Potency [8]: inactive
Potency [9]: inactive
Potency [10]: inactive
Potency [11]: inactive

O=C1CN2Cc3c(ccc(Cl)c3Cl)N=C2N1
remaining proliferation (% of control), lower = more inhibition [12]: 46.3%
parasite growth remaining, % of DMSO control (lower = more inhibition) [2, 17]: 91.6%
parasite growth, % of control (lower = inhibition) [3, 17]: 85.1%
growth, % of control [4]: 85.4%
cell viability, % of control (lower = more cytotoxic) [5]: 198%
viability (% of control) [6]: 96.9%
Potency [7]: inactive
Potency [8]: inactive
Potency [9]: 23.5 µM (active)
Potency [11]: 23.5 µM (active)

CC(C)(F)C[C@H](N[C@@H](c1ccc(-c2ccc(S(C)(=O)=O)cc2)cc1)C(F)(F)F)C(=O)NC1(C#N)CC1
parasite growth, % of DMSO control [1]: 56.4%
parasite growth remaining, % of DMSO control (lower = more inhibition) [2, 17]: 64.3%
growth, % of control [4]: 68.4%
cell viability, % of control (lower = more cytotoxic) [5]: 153%
viability (% of control) [6]: 99.1%
Potency [7]: inactive
Potency [8]: inactive
Potency [9]: 18.7 µM (active)
Potency [10]: 16.6 µM (active)
Potency [11]: 18.7 µM (active)

CO[C@@H]1C(N(C)C(=O)c2ccccc2)C[C@H]2O[C@]1(C)n1c3ccccc3c3c4c(c5c6ccccc6n2c5c31)C(=O)NC4=O (some centres undefined)
remaining proliferation (% of control), lower = more inhibition [12]: 120%
parasite growth, % of DMSO control [1]: 17.5%
parasite growth remaining, % of DMSO control (lower = more inhibition) [2, 17]: 8.87%
parasite growth, % of control (lower = inhibition) [3, 17]: 122%
growth, % of control [4]: 28.7%
cell viability, % of control (lower = more cytotoxic) [5]: 247%
viability (% of control) [6]: 28.3%
Potency [7]: inactive
Potency [8]: inactive
Potency [9]: 4.18 µM (active)
Potency [11]: 3.32 µM (active)
